Data as given in PubChem BioAssay AID1159580 (chemical genetic matrix, 2015).
Values joined by “and” are separate entries in the source; they are usually repeats but may differ in a detail not shown here. Identical values can stand only once. The campaign covered roughly 5,500 compounds. About 2,000 (36%) were called active. Not shown: some 18% with an inconclusive outcome. Cut-off read from the data, not from the text of the source: active = normalized growth mostly below about 0.91 (no sharp cut-off); inconclusive = no clear call, values can overlap the other calls; inactive = mostly above about 0.92. The list shows a part of the results.

Experiment: chemical genetic growth profiling, strain panel (AID 1159580);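 note: tested at 20 µM; growth read once vehicle control cultures reached saturation at 30 °C; 1 = growth at the plate median or of vehicle wells; lower values mean less growth of the strain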
Details: S. cerevisiae deletion strains, growth OD

With CC/C(=C(\c1ccccc1)c1ccc(OCCN(C)C)cc1)c1ccccc1 the normalized growth (locus YAL013W, strain DEP1, stronger effect = lower value) was 0.0667 (active), the normalized growth (locus YAL021C, strain ccr4, stronger effect = lower value) was 0.0669 (active) and the normalized growth (locus YAL026C, strain drs2, stronger effect = lower value) was 0.0635 (active). The normalized growth (locus YAL030W, strain snc1, stronger effect = lower value) was 0.0686 (active), the normalized growth (locus YAL040C, strain CLN3, stronger effect = lower value) was 1.04 (inactive) and the normalized growth (locus YBL061C, strain skt5, stronger effect = lower value) was 0.072 (active). The normalized growth (locus YBR009C, strain hhf1, stronger effect = lower value) was 0.0625 (active), the normalized growth (locus YBR021W, strain FUR4, stronger effect = lower value) was 0.0845 (active) and the normalized growth (locus YBR023C, strain chs3, stronger effect = lower value) was 0.0749 (active). For the same compound, the normalized growth (locus YBR171W, strain sec66, stronger effect = lower value) was 0.383 (active), the normalized growth (locus YBR229C, strain ROT2, stronger effect = lower value) was 0.0463 (active) and the normalized growth (locus YBR231C, strain swc5, stronger effect = lower value) was 0.0729 (active). For the same compound, the normalized growth (locus YBR279W, strain paf1, stronger effect = lower value) was 0.122 (active), the normalized growth (locus YCL011C, strain gbp2, stronger effect = lower value) was 0.0716 (active) and the normalized growth (locus YCL016C, strain dcc1, stronger effect = lower value) was 0.122 (active). The normalized growth (locus YCL029C, strain bik1, stronger effect = lower value) was 0.0615 (active), the normalized growth (locus YCL061C, strain MRC1 (second series), stronger effect = lower value) was 0.311 (active) and the normalized growth (locus YCL069W, strain vba3, stronger effect = lower value) was 0.0995 (active). The normalized growth (locus YCR088W, strain abp1, stronger effect = lower value) was 0.0758 (active), the normalized growth (locus YDL005C, strain med2, stronger effect = lower value) was 0.382 (active) and the normalized growth (locus YDL035C, strain GPR1, stronger effect = lower value) was 0.0496 (active). The normalized growth (locus YDL040C, strain nat1, stronger effect = lower value) was 0.312 (active), the normalized growth (locus YDL074C, strain BRE1, stronger effect = lower value) was 0.0746 (active) and the normalized growth (locus YDL101C, strain DUN1, stronger effect = lower value) was 0.0532 (active). For the same compound, the normalized growth (locus YDL134C, strain PPH21, stronger effect = lower value) was 0.0467 (active), the normalized growth (locus YDL185W, strain tfp1, stronger effect = lower value) was 0.606 (active) and the normalized growth (locus YDL192W, strain arf1, stronger effect = lower value) was 0.062 (active). The normalized growth (locus YDR001C, strain nth1, stronger effect = lower value) was 0.0956 (active), the normalized growth (locus YDR069C, strain doa4, stronger effect = lower value) was 0.068 (active) and the normalized growth (locus YDR101C, strain arx1, stronger effect = lower value) was 0.0613 (active). For the same compound, the normalized growth (locus YDR137W, strain rgp1, stronger effect = lower value) was 0.461 (active), the normalized growth (locus YDR150W, strain NUM1, stronger effect = lower value) was 0.0558 (active) and 0.416 (active) and the normalized growth (locus YDR159W, strain sac3, stronger effect = lower value) was 0.0992 (active). The normalized growth (locus YDR162C, strain NBP2, stronger effect = lower value) was 0.046 (active), the normalized growth (locus YDR195W, strain ref2) was 0.166 (active) and the normalized growth (locus YDR297W, strain sur2, stronger effect = lower value) was 0.0894 (active). The normalized growth (locus YDR318W, strain mcm21, stronger effect = lower value) was 0.0655 (active), the normalized growth (locus YDR334W, strain swr1, stronger effect = lower value) was 0.0759 (active) and the normalized growth (locus YDR335W, strain msn5, stronger effect = lower value) was 0.103 (active). The normalized growth (locus YDR363W, strain ESC2, stronger effect = lower value) was 0.174 (active), the normalized growth (locus YDR388W, stronger effect = lower value) was 0.0557 (active) and the normalized growth (locus YDR392W, strain spt3, stronger effect = lower value) was 0.0847 (active). The normalized growth (locus YDR502C, strain sam2, stronger effect = lower value) was 0.0692 (active), the normalized growth (locus YEL003W, strain gim4, stronger effect = lower value) was 0.127 (active) and the normalized growth (locus YEL037C, strain rad23, stronger effect = lower value) was 0.093 (active). The normalized growth (locus YEL061C, strain CIN8 (second series), stronger effect = lower value) was 0.243 (active), the normalized growth (locus YEL061C, strain CIN8, stronger effect = lower value) was 0.0479 (active) and the normalized growth (locus YER002W, strain NOP16, stronger effect = lower value) was 1.02 (inactive). For the same compound, the normalized growth (locus YER015W, strain faa2, stronger effect = lower value) was 0.117 (active), the normalized growth (locus YER016W, strain bim1, stronger effect = lower value) was 0.164 (active) and the normalized growth (locus YER110C, stronger effect = lower value) was 0.072 (active). For the same compound, the normalized growth (locus YER111C, strain swi4, stronger effect = lower value) was 0.372 (active), the normalized growth (locus YER155C, strain BEM2 (second series), stronger effect = lower value) was 0.668 (active) and the normalized growth (locus YER155C, strain BEM2, stronger effect = lower value) was 0.0653 (active). For the same compound, the normalized growth (locus YER167W, strain BCK2, stronger effect = lower value) was 0.05 (active), the normalized growth (locus YFR010W, strain ubp6, stronger effect = lower value) was 0.0799 (active) and the normalized growth (locus YGL078C, strain dbp3, stronger effect = lower value) was 0.901 (active). The normalized growth (locus YGL086W, strain mad1, stronger effect = lower value) was 0.0577 (active), the normalized growth (locus YGL167C, strain pmr1, stronger effect = lower value) was 0.196 (active) and the normalized growth (locus YGL173C, strain kem1, stronger effect = lower value) was 0.168 (active). The normalized growth (locus YGL227W, strain vid30, stronger effect = lower value) was 0.143 (active), the normalized growth (locus YGL240W, strain doc1, stronger effect = lower value) was 0.436 (active) and the normalized growth (locus YGL248W, strain PDE1, stronger effect = lower value) was 0.0453 (active). For the same compound, the normalized growth (locus YGL253W, strain hxk2, stronger effect = lower value) was 0.0687 (active), the normalized growth (locus YGR078C, strain PAC10, stronger effect = lower value) was 0.0556 (active) and 0.48 (active) and the normalized growth (locus YGR135W, strain pre9, stronger effect = lower value) was 0.0678 (active). The normalized growth (locus YGR229C, strain SMI1, stronger effect = lower value) was 0.061 (active) and 0.0615 (active), the normalized growth (locus YGR252W, strain gcn5, stronger effect = lower value) was 0.155 (active) and the normalized growth (locus YHR013C, strain ard1, stronger effect = lower value) was 0.174 (active). For the same compound, the normalized growth (locus YHR027C, strain rpn1, stronger effect = lower value) was 0.102 (active), the normalized growth (locus YHR030C, strain SLT2, stronger effect = lower value) was 0.0499 (active) and 0.883 (inactive) and the normalized growth (locus YHR079C, strain IRE1 (second series), stronger effect = lower value) was 0.0574 (active). For the same compound, the normalized growth (locus YHR079C, strain IRE1, stronger effect = lower value) was 0.883 (inactive), the normalized growth (locus YHR094C, strain hxt1, stronger effect = lower value) was 0.059 (active) and the normalized growth (locus YHR129C, strain ARP1, stronger effect = lower value) was 0.0531 (active). For the same compound, the normalized growth (locus YHR142W, strain chs7, stronger effect = lower value) was 0.0883 (active), the normalized growth (locus YHR200W, strain rpn10, stronger effect = lower value) was 0.0609 (active) and the normalized growth (locus YIL066C, strain RNR3, stronger effect = lower value) was 0.0471 (active). For the same compound, the normalized growth (locus YIL073C, strain SPO22, stronger effect = lower value) was 0.158 (active), the normalized growth (locus YIL125W, strain kgd1, stronger effect = lower value) was 0.91 (active) and the normalized growth (locus YIR030C, strain dcg1, stronger effect = lower value) was 0.0575 (active). For the same compound, the normalized growth (locus YJL092W, strain hpr5, stronger effect = lower value) was 0.0913 (active), the normalized growth (locus YJL095W, strain BCK1 (second series), stronger effect = lower value) was 0.0594 (active) and the normalized growth (locus YJL095W, strain BCK1, stronger effect = lower value) was 0.0507 (active) and 0.883 (inactive). For the same compound, the normalized growth (locus YJL115W, strain asf1, stronger effect = lower value) was 0.155 (active), the normalized growth (locus YJL129C, strain trk1, stronger effect = lower value) was 0.159 (active) and the normalized growth (locus YJL134W, strain LCB3, stronger effect = lower value) was 0.0479 (active). For the same compound, the normalized growth (locus YJL154C, strain vps35, stronger effect = lower value) was 0.078 (active), the normalized growth (locus YJL164C, strain tpk1, stronger effect = lower value) was 0.0754 (active) and the normalized growth (locus YJL166W, strain qcr8, stronger effect = lower value) was 0.0964 (active). The normalized growth (locus YJL168C, strain set2, stronger effect = lower value) was 0.057 (active), the normalized growth (locus YJL187C, strain SWE1 (second series), stronger effect = lower value) was 0.046 (active) and the normalized growth (locus YJR043C, strain POL32, stronger effect = lower value) was 0.0587 (active). For the same compound, the normalized growth (locus YJR066W, strain TOR1, stronger effect = lower value) was 0.888 (inactive) and the normalized growth (locus YJR075W, strain HOC1, stronger effect = lower value) was 0.0611 (active) and 0.54 (active).
